We go through eight compounds from PubChem BioAssay (Tox21).

The structures appear in SMILES notation. Unmarked numbers belong to inactive results. Inconclusive results are not listed. Activity calls are given as the source filed them. Unless noted, calls follow the shape of the dose curve; as a rule, active = well fitted curve in the direction sought with a large enough effect in the repeat runs; inconclusive = weak or mixed curves; inactive = no such curve, though single readings can be large; an effect the other way counts as inactive or inconclusive.

A short description of experiment [1]: qHTS assay to identify small molecule agonists of the estrogen receptor alpha (ER-alpha) signaling pathway in the presence of an antagonist - cell viability counter screen (AID 1259386).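 Also: series mostly up to about 92 µM; cells exposed to compounds for 22 h at 37 °C before the viability read; nearly all actives have a fitted effect of over 30% in size.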 In outline:
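The test measures whether compounds kill ER-alpha reporter cells (VM7Luc4E2) under antagonist co-treatment (ICI-182,780, 10.0nM). Fluorescence from CellTiter-Fluor is read after a 22hr exposure.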
A general note: In qHTS, concentration-response curves come from the screen itself.

Experiment [2] has as its target Progesterone receptor (Homo sapiens) (UniProt P06401). The experiment can be described thus: qHTS assay to identify small molecule agonists of the progesterone receptor (PR) signaling pathway (AID 1346784; calls by dose curve; also: nearly all actives have a fitted effect of over 30% in size). In short, it runs like this:
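HEK 293T PR-UAS-bla reporter cells, 2% charcoal-stripped FBS; 6 hr settle at 37C/5% CO2, compound (DMSO) 16 hr, LiveBLAzer B/G FRET substrate 2 hr RT, fluorescence intensity read.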

The nature of experiment [3]: qHTS assay to identify small molecule antagonists of the progesterone receptor (PR) signaling pathway - cell viability counter screen (AID 1346798). Also: series mostly up to about 92 µM; nearly all actives have a fitted effect of over 50% in size. In outline: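 Luminescence readout (CellTiter-Glo, 30 min, RT) of viability in PR-UAS-bla HEK293T cells exposed to compound and R5020 agonist for 16 hr at 37C, 5% CO2; run in the same wells as the beta-lactamase reporter read.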

The nature of experiment [4]: qHTS assay to identify small molecule agonists of the progesterone receptor (PR) signaling pathway - cell viability counter screen (AID 1346799; calls by dose curve; also: nearly all actives have a fitted effect of over 45% in size). In outline:
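HEK293T PR-UAS-bla, 3,000 cells/well, 2% charcoal-stripped FBS; 6 h settle, compound 16 h at 37C/5% CO2; LiveBLAzer 2 h RT, then CellTiter-Glo 30 min RT, luminescence read.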

Experiment [5] is described as follows: qHTS assay to identify small molecule antagonists of the TGF-beta/Smad signaling pathway - cell viability counter screen (AID 1346824). Also: nearly all actives have a fitted effect of over 50% in size. In outline: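 SBE-bla HEK 293T cells, incubated overnight, then compound plus 0.25 ng/mL TGF-beta1 (stock added) for 5 hr at 37 C. Viability was read in the same wells by CellTiter-Glo luminescence after 30 min at room temperature.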

Experiment [6] can be described thus: qHTS assay to identify small molecule agonists of the TGF-beta/Smad signaling pathway - cell viability counter screen (AID 1346829). Also: top concentration of the series differs between compounds; nearly all actives have a fitted effect of over 45% in size. In outline: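 In parallel with the Smad reporter read, viability of HEK 293T cells stably carrying SBE-bla is quantified by ATP luminescence following 5 hr compound treatment.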
Experiment [7] can be described thus: qHTS assay to identify small molecule agonists of the TGF-beta/Smad signaling pathway (AID 1346859; active = well fitted activation curve with a large enough effect in the signal ratio in the repeat runs, not every such curve was filed as active; the % refers to the signal ratio; also: series mostly up to about 77 µM). In short, it runs like this: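 Read-out: fluorescence at 460 and 530 nm (405 nm excitation) after a 2 hr room-temperature incubation with beta-lactamase FRET substrate. SBE-bla HEK 293T cells had been treated with test compounds for 5 hr at 37 C.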
The target of experiment [8] is Thyrotropin-releasing hormone receptor (Homo sapiens) (UniProt P34981). Description: qHTS assay to identify small molecule antagonists of the thyrotropin-releasing hormone receptor (TRHR) signaling pathway (AID 1346877; active = well fitted inhibition curve with a large enough effect in the repeat runs, not every such curve was filed as active; also: series mostly up to about 51 µM). In short, it runs like this: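 Overnight-plated (18 h, 37 °C) HEK293 cells expressing TRHR were dye-loaded 2 h, treated with compound, then stimulated with TRH at 1 nM final. Fluorescence intensity was captured every second for 3 min.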

Experiment [9] shares this target. The experiment can be described thus: qHTS assay to identify small molecule agonists of the thyrotropin-releasing hormone receptor (TRHR) signaling pathway (AID 1346891; calls by dose curve;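 also: HEK293 cells expressing TRHR with calcium dye readout; series mostly up to about 58 µM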). In short, it runs like this:
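HEK293/TRHR cells, 1500 per well, 18 h 37 °C; Ca dye 2 h 37 °C; pin-tool compound addition (agonist mode); kinetic fluorescence 3 min, 1 s reads; 15 concentrations, triplicate.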

The nature of experiment [10]: Human pregnane X receptor (PXR) small molecule agonists, qHTS cell viability counter screen (AID 1346977). Also: nearly all actives have a fitted effect of over 50% in size. In outline: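 Fluorescence read-out (CellTiter-Fluor) of viability in PXR-Luc HepG2 cells, multiplexed with the luciferase agonist read. Compounds in DMSO added after 5hr plating; 24hr total exposure at 37C, 5% CO2.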
The nature of experiment [11]: Caspase-3/7 induction in HepG2 cells by small molecules, qHTS assay (AID 1346978). Also: nearly all actives have a fitted effect of over 15% in size. In outline: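 Wild-type HepG2 cells, 2,000/well, settled 5 hr at 37 C and 5% CO2, then compound-treated for 17 hr; caspase-3/7 activity read by luminescent Caspase-Glo 3/7 after 30 min at room temperature.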
Experiment [12] is described as follows: Caspase-3/7 induction in CHO-K1 cells by small molecules, qHTS assay (AID 1346980). Also: nearly all actives have a fitted effect of over 15% in size. In short, it runs like this: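 Wild-type CHO-K1 cells exposed to compounds for 17hr at 37 C, 5% CO2. Caspase-3/7 activity then measured by Caspase-Glo 3/7 luminescence after 30min at room temperature.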
The nature of experiment [13]: Caspase-3/7 induction in HepG2 cells by small molecules, qHTS cell viability counter screen (AID 1346981). Also: series mostly up to about 92 µM; nearly all actives have a fitted effect of over 30% in size. In short, it runs like this:
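Treatment of HepG2 cells with DMSO-delivered compounds ran 16 hr at 37 C following a 5-hr pre-incubation of 2,000 cells/well. CellTiter-Fluor fluorescence, read after 1 hr, served as the viability measure in a qHTS format.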

Experiment [14] deals with Nuclear receptor subfamily 1 group I member 2 (Homo sapiens) (UniProt O75469). Description: Human pregnane X receptor (PXR) small molecule agonists, qHTS assay (AID 1346982). Also: nearly all actives have a fitted effect of over 35% in size. Also: potency is read from the fitted curve at half-maximal effect. In outline:
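Stable HepG2 line reporting PXR-mediated CYP3A4 expression via luciferase. Treatment: 24 hr with compounds in DMSO at 37 C. Detection: ONE-Glo luminescence.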

Experiment [15] can be described thus: Caspase-3/7 induction in CHO-K1 cells by small molecules, qHTS cell viability counter screen (AID 1346979). Also: nearly all actives have a fitted effect of over 35% in size. In outline: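 CHO-K1 wt, 1,500 cells/well; 5hr pre-incubation 37C/5% CO2; compound pin transfer (DMSO); 16hr exposure; CellTiter-Fluor added, 1hr, fluorescence read.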
Experiment [16] concerns the target Progesterone receptor (Homo sapiens) (UniProt P06401). Description: qHTS assay to identify small molecule antagonists of the progesterone receptor (PR) signaling pathway (AID 1346795; active = well fitted inhibition curve with a large enough effect in the signal ratio in the repeat runs, not every such curve was filed as active; the % refers to the signal ratio). In short, it runs like this: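 Beta-lactamase reporter, HEK293T PR-UAS-bla line; 2% charcoal-stripped FBS; 6 hr pre-incubation, 37C/5% CO2. Compound + R5020 1 nM final, 16 hr. LiveBLAzer B/G FRET substrate, 2 hr RT; fluorescence intensity read.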

For experiment [17], the target named is Nuclear receptor subfamily 1 group I member 2 (Rattus norvegicus) (UniProt Q9R1A7). Description: Rat pregnane X receptor (rPXR) activation by small molecules, qHTS assay (AID 1346983). Also: potency is read from the fitted curve at half-maximal effect; nearly all actives have a fitted effect of over 20% in size. The following applies: rPXR luciferase reporter cells, One-Glo luminescence, 24 h; max activation: hits give high values. In short, it runs like this:
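Cell-based rPXR activation assay: rPXR cells, 2,000 per well, rested 5hr at 37 C, then exposed to compounds in DMSO for 24 hr at 37 C. Luciferase activity read by One-Glo luminescence after 30 min at room temperature.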

For experiment [18], the target named is Nuclear receptor subfamily 1 group I member 2 (Homo sapiens) (UniProt O75469). Description: CYP3A4 induction through human pregnane X receptor (PXR) by small molecules, qHTS assay (AID 1346984). Also: potency is read from the fitted curve at half-maximal effect; nearly all actives have a fitted effect of over 40% in size. In outline: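 After 24 h at 37C with compound, DPX-2 cells (HepG2, co-transfected PXR response element and CYP3A4 promoter-luciferase) got 3uM final P450-Glo Luciferin-IPA for 3 h; One-Glo luminescence followed.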
Nuclear receptor subfamily 1 group I member 2 (Homo sapiens), sequence (O75469 whole entry, looked up): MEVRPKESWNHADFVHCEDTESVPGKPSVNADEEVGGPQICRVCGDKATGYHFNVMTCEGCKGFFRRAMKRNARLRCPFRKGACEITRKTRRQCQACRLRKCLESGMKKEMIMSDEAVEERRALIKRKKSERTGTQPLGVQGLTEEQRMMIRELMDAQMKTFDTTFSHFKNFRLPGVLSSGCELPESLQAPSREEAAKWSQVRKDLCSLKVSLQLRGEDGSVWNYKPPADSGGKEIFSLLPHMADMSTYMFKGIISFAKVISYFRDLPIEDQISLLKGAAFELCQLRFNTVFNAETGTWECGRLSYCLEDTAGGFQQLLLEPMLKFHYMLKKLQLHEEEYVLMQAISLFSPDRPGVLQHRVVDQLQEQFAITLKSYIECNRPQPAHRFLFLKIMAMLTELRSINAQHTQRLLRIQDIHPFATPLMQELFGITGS

Progesterone receptor (Homo sapiens), sequence (P06401 whole entry, looked up): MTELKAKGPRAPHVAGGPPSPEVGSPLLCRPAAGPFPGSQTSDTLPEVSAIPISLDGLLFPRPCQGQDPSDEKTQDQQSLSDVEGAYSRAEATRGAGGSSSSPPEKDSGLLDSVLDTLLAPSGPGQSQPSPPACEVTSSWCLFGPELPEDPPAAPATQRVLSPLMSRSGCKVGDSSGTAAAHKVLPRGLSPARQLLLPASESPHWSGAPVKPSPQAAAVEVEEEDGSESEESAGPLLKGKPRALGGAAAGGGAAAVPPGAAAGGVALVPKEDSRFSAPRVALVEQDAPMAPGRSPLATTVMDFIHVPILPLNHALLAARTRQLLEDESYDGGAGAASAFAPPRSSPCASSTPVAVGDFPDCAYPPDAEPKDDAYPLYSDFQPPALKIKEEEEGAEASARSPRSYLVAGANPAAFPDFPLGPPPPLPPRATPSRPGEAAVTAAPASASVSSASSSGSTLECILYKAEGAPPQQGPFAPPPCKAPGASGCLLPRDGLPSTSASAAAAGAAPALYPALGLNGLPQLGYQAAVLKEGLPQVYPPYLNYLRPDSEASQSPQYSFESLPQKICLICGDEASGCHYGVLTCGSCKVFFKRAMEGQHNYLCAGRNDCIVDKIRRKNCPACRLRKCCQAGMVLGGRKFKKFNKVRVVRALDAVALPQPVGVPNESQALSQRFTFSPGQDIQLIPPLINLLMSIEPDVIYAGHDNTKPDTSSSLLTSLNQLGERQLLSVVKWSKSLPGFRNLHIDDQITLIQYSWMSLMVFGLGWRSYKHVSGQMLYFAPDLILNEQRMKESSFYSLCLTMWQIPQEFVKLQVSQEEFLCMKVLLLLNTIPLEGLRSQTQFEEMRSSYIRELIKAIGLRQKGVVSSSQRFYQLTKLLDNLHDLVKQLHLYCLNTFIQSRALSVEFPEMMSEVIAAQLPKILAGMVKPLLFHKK
Thyrotropin-releasing hormone receptor (Homo sapiens), sequence (P34981 whole entry, looked up): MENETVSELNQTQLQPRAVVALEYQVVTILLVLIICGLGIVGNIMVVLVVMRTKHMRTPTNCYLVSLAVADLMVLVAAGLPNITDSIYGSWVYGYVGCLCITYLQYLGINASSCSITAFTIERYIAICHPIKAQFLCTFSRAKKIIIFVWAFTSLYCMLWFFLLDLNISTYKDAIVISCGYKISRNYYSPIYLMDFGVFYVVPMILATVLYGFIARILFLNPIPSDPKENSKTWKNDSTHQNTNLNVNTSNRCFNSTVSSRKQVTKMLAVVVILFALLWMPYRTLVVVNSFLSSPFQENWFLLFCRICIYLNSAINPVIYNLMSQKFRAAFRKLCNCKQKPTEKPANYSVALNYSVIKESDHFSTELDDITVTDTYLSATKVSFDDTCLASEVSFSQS
Nuclear receptor subfamily 1 group I member 2 (Rattus norvegicus), sequence (Q9R1A7 whole entry, looked up): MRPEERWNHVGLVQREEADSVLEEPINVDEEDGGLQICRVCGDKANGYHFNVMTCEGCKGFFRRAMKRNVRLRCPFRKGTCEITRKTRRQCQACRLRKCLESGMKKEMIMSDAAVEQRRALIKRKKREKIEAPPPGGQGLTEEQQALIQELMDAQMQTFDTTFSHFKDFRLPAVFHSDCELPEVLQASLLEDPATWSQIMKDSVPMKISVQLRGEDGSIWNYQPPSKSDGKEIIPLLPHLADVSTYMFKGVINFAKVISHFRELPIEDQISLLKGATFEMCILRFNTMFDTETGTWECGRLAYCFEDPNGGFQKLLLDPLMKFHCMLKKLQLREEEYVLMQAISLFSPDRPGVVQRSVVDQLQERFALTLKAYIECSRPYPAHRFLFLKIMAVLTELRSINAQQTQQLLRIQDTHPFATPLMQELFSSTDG

Take `CC(CCO)CCCC(C)(C)O` (configuration not stated): the result in experiment [1], in experiment [5], in [6], in experiment [7], in [8] and in experiment [9] was inactive. Further, the compound was classed as inactive in experiment [11], in experiment [12] and in [13]. The Potency result in experiment [2], in [3], in experiment [4], in experiment [10] and in experiment [14] was “inactive” throughout.
Regarding `CC1(C)OC(=O)Nc2ccc(Br)cc21`, the outcome in experiment [1], in experiment [5], in [6], in [7], in [8] and in experiment [9] was inactive. Besides, the compound was classed as inactive in experiment [11], in experiment [12] and in experiment [13]. Moreover, the Potency entry in experiment [2], in experiment [3], in experiment [4], in experiment [10] and in [15] was “inactive” each time. Besides, the Potency in experiment [14] was 23700 nM (active).
As to `CCCCC=O`, the result in [1], in experiment [6], in experiment [7], in [8], in experiment [9] and in experiment [11] was inactive. Besides, the call in [12] and in experiment [13] was inactive. In addition, the Potency entry in experiment [2], in [16], in [10], in experiment [15] and in experiment [14] was “inactive” each time.
Turning to `COc1cccc(Br)c1`, the result in experiment [1], in [6], in [7], in [8], in [9] and in [11] was inactive. Also, the compound was classed as inactive in experiment [12] and in [13]. The Potency entry in experiment [2], in experiment [16], in [10], in [15] and in [14] was “inactive” each time.
On to `OC1OC[C@@H](O)[C@H](O)[C@H]1O` (some centres not stated), for which the outcome in experiment [1], in experiment [5], in experiment [6], in experiment [7], in experiment [8] and in experiment [9] was inactive. In addition, the compound was classed as inactive in [11], in [12] and in [13]. For the same compound, the Potency result in [2], in experiment [16], in experiment [3], in experiment [10], in experiment [15] and in [14] was “inactive” each time.
On to `CCCOc1ccccc1-c1nc2n[nH]nc2c(=O)[nH]1`, for which the result in experiment [1], in experiment [5], in experiment [6], in experiment [8], in [9] and in experiment [11] was inactive. The call in [12] and in experiment [13] was inactive. The Potency entry in experiment [2], in [16], in [3], in [4], in experiment [10] and in [15] was “inactive” each time. Also, in experiment [14], the Potency result was “inactive”.
For the compound `CC(=O)c1ccc(C)cc1`, the result in experiment [1], in experiment [5], in experiment [6], in experiment [7], in experiment [8] and in experiment [9] was inactive. In addition, the outcome in experiment [11], in experiment [12] and in [13] was inactive. For the same compound, the Potency entry in [2], in [16], in experiment [3], in experiment [10], in experiment [15] and in experiment [14] was “inactive” throughout.
For the compound `CCCC(=O)O[C@]1(C(=O)CCl)[C@@H](C)C[C@H]2[C@@H]3CCC4=CC(=O)C=C[C@]4(C)[C@@]3(F)C(=O)C[C@@]21C`, the compound was classed as inactive in experiment [5], in [6], in experiment [7], in experiment [8], in experiment [9] and in experiment [11]. For the same compound, the compound was called inactive in experiment [12] and in experiment [13]. The Potency result in experiment [10] is “inactive”. The Potency in experiment [14] was 2110 nM (active); in [17], 1000 nM (active); in [18], 631 nM (active).
